Inconclusive results are not listed. Entries that show only a call come without a potency. Activity calls are given as the source filed them. Calls follow the shape of the dose curve; as a rule, active = well fitted curve in the direction sought with a large enough effect; inconclusive = small, poorly fitted or top-dose-only effect, or another doubt; inactive = no such curve, though single readings can be large; an effect the other way counts as inactive or inconclusive.

Assay [1] in a line: qHTS to identify inhibitors of the type 1 interferon - major histocompatibility complex class I in skeletal muscle: primary screen against the NCATS LOPAC collection (AID 1347405).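 Also: human myoblasts with HiBiT tag on endogenous HLA-B stimulated by IFN-beta; lytic HiBiT luminescence reporting HLA-B protein level.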 Also: potency is read from the fitted curve at half-maximal effect. In short, it runs like this:
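First, engineered myoblasts carrying HLA-B-HiBiT were seeded in medium lacking dexamethasone with 4 ng/ml IFN-beta. After 1 hr, compounds were pinned in (top 46 uM final, 7 points). After 24 hrs at 37 C, luminescence was measured following 10 min lysis.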
On the technique in general: In qHTS, concentration-response curves come from the screen itself.

The nature of assay [2]: qHTS for inhibitors of adenylyl cyclases using a fission yeast platform: a pilot screen against the NCATS LOPAC library (AID 1347410). A digest of the protocol:
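Inhibition of GNAS-stimulated AC9 activity in S. pombe was inferred from derepression of a PKA-repressed fbp1-GFP reporter, measured as cytometric fluorescence after 18 h at 30C with compounds at up to 57 µM.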

The target in assay [3] is Calcium and integrin-binding protein 1 (Homo sapiens) (UniProt Q99828). The assay can be described thus: Validation qHTS for Identification of Calcium Integrin Binding protein 1 (CIB1) Competitor (AID 1508618). In short, it runs like this: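 Displacement of FITC-alphaIIb peptide (100 nM) from CIB1-GST (1 uM) is monitored by polarization in quantitative HTS format; buffer carries 5 mM CaCl2 and 125 mM NaCl at pH 7.4, incubations are at room temperature.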

A short description of assay [4]: Validation qHTS assay for inhibitors of Activation Induced Cytidine Deaminase (AID): UDG Counterscreen signal (AID 1347427). In short, it runs like this: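 Fluorescence at 560 nm excitation, 665 nm emission reports UDG signal after 250 mM NaOH (2x) addition and 30 min. Enzymes (AID 1 uM, UDG 2 U/mL, at 4/3x) preincubated 10 min with compound, then 4 h with 4x 250 nM DJC20/DJC23 substrate at room temperature.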

The target of assay [5] is Single-stranded DNA cytosine deaminase (Homo sapiens) (UniProt Q9GZX7). The assay can be described thus: Validation qHTS assay for inhibitors of Activation Induced Cytidine Deaminase (AID): AID signal (AID 1347429). In short, it runs like this: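 Steps: dispense AID with UDG; pin-transfer compound up to 114 uM final; add DJC20/DJC23 substrate and hold 4 hr at room temperature; add NaOH, hold 30 min; read FRET signal (540/590 nm).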

Assay [6] can be described thus: Primary qHTS for inhibitors of La Crosse Virus (LACV) - induced cell death in SH-SY5Y cells (AID 1508616).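 Also: top concentration of the series differs between compounds; higher means more rescue of cells from virus-induced death.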 A digest of the protocol:
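SH-SY5Y, 6000 cells/well; cpd via pin tool in DMSO; LACV 0.01 MOI; 6 d 37C 5% CO2; ATPLite, 5 min RT; luminescence normalized to ±virus DMSO controls.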

Calcium and integrin-binding protein 1 (Homo sapiens), sequence (Q99828 whole entry, looked up): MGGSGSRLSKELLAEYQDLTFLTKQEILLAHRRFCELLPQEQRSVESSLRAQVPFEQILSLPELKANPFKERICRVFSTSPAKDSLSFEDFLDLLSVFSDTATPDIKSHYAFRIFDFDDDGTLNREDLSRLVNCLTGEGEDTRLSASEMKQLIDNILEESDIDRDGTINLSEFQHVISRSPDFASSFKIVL
Single-stranded DNA cytosine deaminase (Homo sapiens), sequence (Q9GZX7 whole entry, looked up): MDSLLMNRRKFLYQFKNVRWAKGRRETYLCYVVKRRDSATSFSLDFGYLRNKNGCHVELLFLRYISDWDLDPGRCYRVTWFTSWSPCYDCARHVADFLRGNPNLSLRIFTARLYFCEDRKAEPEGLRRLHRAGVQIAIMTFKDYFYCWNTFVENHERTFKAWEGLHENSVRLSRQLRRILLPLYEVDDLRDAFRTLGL

For `CCCCCCCCCCCCCCCCCCN(CCCCCCCCCCCCCCCCCC)CCCN(CCO)CCO`, in assay [1], the Potency entry was “inactive”. Further, the compound was called inactive in assay [2] and in assay [3].
In the case of `CC(C)(NS(=O)(=O)c1ccc(Oc2ccc(F)cc2)cc1)C(=O)NO`, the Potency entry in assay [1] was “inactive”. Moreover, the call in assay [2] and in assay [3] was inactive.
In the case of `O=C1NC(O)=NC1(c1ccccc1)c1ccccc1`, in assay [1], the Potency result is “inactive”. The compound was called inactive in assay [2] and in assay [3].
In the case of `OC[C@H]1O[C@@H](n2cnc3c(NC4CCCCC4)ncnc32)[C@H](O)[C@@H]1O`, the Potency entry in assay [1], in assay [4] and in assay [5] was “inactive” each time. Moreover, the result in assay [2] and in assay [3] was inactive.
`N[C@H](CCCP(=O)(O)O)C(=O)O`: the Potency result in assay [1] is “inactive”. Moreover, the outcome in assay [2] and in assay [3] was inactive.
In the case of `CC[C@H]1OC(=O)[C@H](C)[C@@H](O[C@H]2C[C@@](C)(OC)[C@@H](O)[C@H](C)O2)[C@H](C)[C@@H](O[C@@H]2O[C@H](C)C[C@H](NC)[C@H]2O)[C@](C)(O)C[C@@H](C)CN(C)[C@H](C)[C@@H](O)[C@]1(C)O`, the Potency result in assay [1] was “inactive”. In addition, the outcome in assay [2] and in assay [3] was inactive.
As for `CNCC[C@H](Oc1ccc(C(F)(F)F)cc1)c1ccccc1`, the Potency result in assay [1] and in assay [6] was “inactive” each time. In addition, in assay [2], the call was inactive.
With `COc1ccccc1CN[C@@H]1CCCN[C@@H]1c1ccccc1`, the Potency result in assay [1] was “inactive”. For the same compound, the call in assay [2] and in assay [3] was inactive.
In the case of `CCOC(=O)C1=C(C)NC(C)=C(C(=O)OCC)C1c1c(F)c(F)c(F)c(F)c1F`, the Potency in assay [1] was 20 µM (active). Moreover, in assay [2], the outcome was inactive. Also, the Potency entry in assay [5] and in assay [6] was “inactive” in each case.
Regarding `O=C(Nc1ccncc1)c1cc([N+](=O)[O-])ccc1Cl`, the Potency in assay [1] was 15.8 µM (active). In addition, the compound was called inactive in assay [2] and in assay [3].
On to `Nc1nc2ccc(Cl)cc2n2c(-c3ccccc3)nnc12`, for which the Potency result in assay [1] was “inactive”. For the same compound, the result in assay [2] and in assay [3] was inactive.
Regarding `COc1ccc(/C=C2\COc3ccc(C)cc3C2=O)cc1O`, the Potency in assay [1] is 14.1 µM (active). For the same compound, the outcome in assay [2] and in assay [3] was inactive.

Values taken from PubChem BioAssay (NCATS).
